Source: PubChem (National Center for Advancing Translational Sciences (NCATS))
HT1080 IDH1KD tx – HT-1080 IDH1 knockdown cell toxicity (counter line) | HT-1080 IDH1 knockdown viability, ATP luminescence, 48 h | Potency, µM (series often up to 46.1 µM), most hits filed as cytotoxic | 360,000 tested, 2% active | AID 686971
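Using the IDH1-knockdown HT-1080 line run in the same batch and compound series as the NT line, viability after 48 h at 37 °C was determined by CellTiter-Glo luminescence and expressed as % activity.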
TDP1 cell noCPT – qHTS for Inhibitors of human tyrosyl-DNA phosphodiesterase 1 (TDP1): qHTS in cells in absence of CPT; AID 686978, 2013; 420,000 tested, 15% active; Potency, µM (series often up to 46.2 µM), most hits filed as inhibitors; DT40 Tdp1-/- hTDP1 cells, no CPT, ATP luminescence, 48 h; also: nearly all actives have a fitted effect of over 55% in size
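No-CPT arm: Tdp1-/-;hTDP1 DT40 cells (400/well) plus compounds, incubated ≥48 hr at 37 °C. Readout CellTiter-Glo luminescence.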
HT1080NT lethal – kills 2HG-producing HT-1080-NT fibrosarcoma cells. Potency, µM (highest dose often 46.1 µM), most hits filed as cytotoxic. HT-1080-NT fibrosarcoma viability, CellTiter-Glo ATP luminescence, 48 h. 360,000 tested, 1.6% active;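 also: NT is the 2HG producing partner of a matched IDH1 knockdown line; nearly all actives have a fitted effect of over 55% in size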
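Compounds were tested in concentration-response format on HT-1080-NT cells for 48 hours at 37 degrees C. Cell viability came from CellTiter-Glo luminescence; curves were classified by r2, response magnitude and activity.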
IL1B secr inh – blocks inflammasome-driven IL-1 beta release; AID 743279; THP-1 LPS/ATP IL-1B secretion, AlphaLISA, 16 h; stronger effect = lower value; 360,000 tested, 4.7% active; activity change, % at 57.5 µM; in the data active = activity change below about -50%; inconclusive = mostly about -30% to -49%
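Secreted IL-1B measured by AlphaLISA bead assay after 16 h compound exposure of THP-1 cells; compounds (final up to 57.5 uM) added 1 h before LPS (250 ng/mL) and ATP (1.25 mM) stimulation; lower signal means less secretion.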
DT40 TDP1 CPT – growth inhibition of DT40 Tdp1-/-;hTDP1 cells with camptothecin (screen for TDP1 inhibitors); Potency, µM (series often up to 46.2 µM), usual class: inhibitors; 420,000 tested, 12% active; AID 686979; chicken DT40 Tdp1-/-;hTDP1 cells + 20 nM CPT, ATP luminescence, 48 h; also: nearly all actives have a fitted effect of over 55% in size
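Cell growth measured by CellTiter-Glo luminescence after a minimum 48 h, 37 C compound exposure with 20 nM CPT in Tdp1-knockout DT40 cells stably expressing hTDP1, seeded 400/well; qHTS titration format.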
Hits are given with their value; . = inactive; ? = inconclusive; / = no result given; [ ] = dose if it differs, or a comment. A selection: hits, their analogues and other compounds. The true share with any hit is near 19%. Unless noted, calls follow the shape of the dose curve; as a rule, active = well fitted curve in the direction sought with a large enough effect; inconclusive = small, poorly fitted or top-dose-only effect, or another doubt; inactive = no such curve, though single readings can be large; an effect the other way counts as inactive or inconclusive.

SMILES | HT1080 IDH1KD tx | TDP1 cell noCPT | HT1080NT lethal | IL1B secr inh | DT40 TDP1 CPT
COC(=O)C1=C(N)Oc2cc(N(C)C)ccc2C1c1ccccc1OC (configuration not stated) | 4.1µM | 4.6µM | ? | . | 4.6µM
CC(=O)Nc1cc(-c2ccc(F)cc2)cn2c(-c3ccc(S(C)(=O)=O)cc3)cnc12 | . | 16.4µM | . | . | ?
COc1ccccc1OCCCCN1CCC(C)CC1 | . | . | . | . | .
O=C(Nc1nc2cc(Cl)ccc2s1)C1CCCN(S(=O)(=O)c2cccc3cccnc23)C1 (configuration not stated) | ? | 16.4µM | . | . | 20.6µM
COc1ccc(N(C)S(=O)(=O)c2ccc3c(c2)NC(=O)CO3)c(OC)c1 | . | . | . | . | .
COc1cc(C2c3c(-c4ccccc4O)n[nH]c3C(=O)N2CCO)ccc1OCc1ccccc1 (configuration not stated) | / | 26µM | / | / | .
CSCCOC(=O)C1=C(C)NC(=O)NC1c1ccc2c(c1)OCO2 (configuration not stated) | . | . | . | . | .
COC(=O)C1=C(C(=O)OC)[C@@H]2N(Cc3ccccc3)c3ccccc3[C@@]23C[C@@H](C(=O)OC)N(C(=O)C2CCC2)C3=N1 | . | . | . | . | .
Fc1ccc(-c2csc(-c3ccncc3)n2)cc1 | . | . | . | . | .
Cc1cccc(NC(=S)NC(=O)c2ccco2)c1C | . | . | . | . | .
O=[N+]([O-])c1ccc(N2CCN(Cc3ccc4c(c3)OCO4)CC2)nc1 | ? | ? | ? | . | ?
Cc1cccc(N/C(N)=N/c2nc(C)cc(C)n2)c1 | . | 16µM | . | -109 | ?
COc1ccc(C)cc1N(C(=O)c1ccc(F)cc1)c1nc2ccccc2s1 | . | 16µM | . | . | ?
CC(=O)Nc1cccc(N/C(N)=N/c2nc(C)cc(C)n2)c1 | . | . | . | . | 26µM
Cc1nn(-c2ccccc2)c(Cl)c1CN(C(=O)CCl)c1cccc2ccccc12 | 5.2µM | 6.5µM | 4.1µM | -98 | 5.8µM
CCOc1ccc(OCC)c(NC(=O)C2CCN(S(=O)(=O)c3c(C)[nH]c(=O)[nH]c3=O)CC2)c1 | . | ? | . | . | 18µM
CN1CCN(c2ccc(NS(=O)(=O)c3ccc(Cl)cc3)cn2)CC1 | . | . | . | . | .
COc1ccc(N2C(=S)N(C(=O)c3ccccc3)C(=Nc3ccccc3)C2=Nc2ccccc2)cc1 | ? | 18.4µM | ? | . | ?
CCOC(=O)NC1(NCC(C)C)Oc2ccccc2O1 | . | . | ? | . | ?
CCCN(CC1CC1)c1nc(N)c2c(N)nc(OC)cc2c1C#N | . | 23µM | . | . | 16µM
CCOC(=O)C1(CCOc2ccccc2)CCN(Cc2ccc(O)cc2)CC1 | . | ? | . | . | ?
CCCn1cc(CN2CCC(Cc3ccccc3)(C(=O)OCC)CC2)c(C)n1 | . | ? | . | . | ?
CCn1c(=O)n(CC)c2cc(N3CCCC3)c(NC(=O)c3cccc(Cl)c3)cc21 | ? | 9.2µM | . | . | 15µM
CCN(CC)c1ccc(-c2nn3c(-c4n[nH]c5c4CCC5)nnc3s2)cc1 | 2.3µM | 0.65µM | 1.5µM | . | 0.92µM
CC(C)c1ccc(NC(=O)c2ccc(-c3ccnn3C)c3ccoc23)cc1 | 18µM | 21µM | 15µM | . | 16µM
SMILES | HT1080 IDH1KD tx | TDP1 cell noCPT | HT1080NT lethal | IL1B secr inh | DT40 TDP1 CPT
COc1ccc(C(O)(CCC(C)C)C(CN2CCOCC2)c2ccccc2)cc1 (configuration not stated) | . | 21µM | . | ? | 23µM
COc1cccc(N2CCN(c3ncnc4c3nc3n4CCCCC3)CC2)c1 | / | 10.3µM | / | / | 16.4µM
CCc1ccccc1NC(=O)CSc1nnc(-c2ccc(OC)cc2)s1 | / | . | / | / | .
C[C@H](CO)N1C[C@H](C)[C@@H](CN(C)C(=O)c2ccc3ccn(C)c3c2)OCc2cn(nn2)CCCC1=O | . | . | . | . | .
CC(C)N1C(=O)c2ccccc2NC(=O)C1C(=O)NCc1cccc(C(F)(F)F)c1 (configuration not stated) | . | ? | . | . | ?
CCCSc1nc(NCc2ccco2)c2c3c(sc2n1)COC(C)(C)C3 | . | ? | . | . | .
